Results taken from PubChem BioAssay (NCI).
This is part of a sample that, as a whole, favours compounds with a hit. Of some 79,000 tested, about 15% had one in any assay. The source made the active and inactive calls. No stated cut-off is given here; in the data, active means growth inhibition above about 70%; inactive means the rest.

Assays:
[1] = NCI Yeast Anticancer Drug Screen. Data for the rad50 strain (AID 155);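 further: 0% = growth of vehicle-only cultures of the same strain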; details: S. cerevisiae rad50 strain growth inhibition; at 50.0 µM; stronger effect = higher value
Outline: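 Relative growth inhibition (compound vs vehicle) was measured in yeast with a defined repair-gene alteration.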

[2] = NCI Yeast Anticancer Drug Screen. Data for the mec2-1 strain (AID 157); details: S. cerevisiae mec2-1 strain, at 50.0 µM, stronger effect = higher value
Outline: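 Readout is yeast growth inhibition, normalised to vehicle-treated controls, in the mec2-1 strain exposed to compound.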

[3] = NCI Yeast Anticancer Drug Screen. Data for the sgs1 mgt1 strain (AID 161);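 further: 0% = growth of cultures given vehicle only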; details: S. cerevisiae sgs1 mgt1 strain, at 50.0 µM, stronger effect = higher value
Outline: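 Compounds are added to genetically altered yeast, and growth is compared with cultures given vehicle alone to give percent inhibition.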

[4] = NCI Yeast Anticancer Drug Screen. Data for the cln2 rad14 strain (AID 165);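 further: 0% = growth equal to vehicle treated cultures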; details: S. cerevisiae cln2 rad14 strain, at 50.0 µM, stronger effect = higher value
Outline: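 Relative to vehicle controls, growth inhibition of compound-treated cln2 rad14 yeast was recorded.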

[5] = NCI Yeast Anticancer Drug Screen. Data for the bub3 strain (AID 167); details: S. cerevisiae bub3 mutant strain, at 50.0 µM, stronger effect = higher value
Outline: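 Screening used yeast with an engineered genetic alteration affecting cell cycle control. Compound-exposed cultures were compared with vehicle cultures, and reduced growth was taken as inhibition.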

[6] = NCI Yeast Anticancer Drug Screen. Data for the mlh1 rad18 strain (AID 175); details: S. cerevisiae mlh1 rad18 strain growth inhibition; at 50.0 µM; stronger effect = higher value
Outline: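 Test agents were incubated with a yeast strain of defined genotype (DNA damage repair defect). Inhibition of growth was derived by comparison with vehicle-exposed cultures.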

Compound | growth inhibition [1] | growth inhibition [2] | growth inhibition [3] | growth inhibition [4] | growth inhibition [5] | growth inhibition [6]
Cc1ccc(O)c(Cc2cc(C)cc(Cc3cc(C)ccc3O)c2O)c1 | 30.2% (inactive) | -7.85% (inactive) | 15.2% (inactive) | 36.9% (inactive) | -2.85% (inactive) | 42.4% (inactive)
COc1ccccc1CC(C)N1CCCC1c1ccccc1 (configuration not stated) | -12.1% (inactive) | -6.8% (inactive) | -0.9% (inactive) | -41.6% (inactive) | 4.65% (inactive) | 3.4% (inactive)
COc1ccc2c(c1)C1(C)CCC(=O)C(C)=C1CC2 (configuration not stated) | 17.9% (inactive) | -3.95% (inactive) | 22.9% (inactive) | 7.75% (inactive) | 14.8% (inactive) | 14.4% (inactive)
CCc1cccc(CC)c1N1C(=O)C(=O)C(C(C)=O)C1=O (configuration not stated) | -4.05% (inactive) | -4.45% (inactive) | 7.6% (inactive) | -24.5% (inactive) | -1.25% (inactive) | 8.45% (inactive)
O=C(O)c1ccc(CS(=O)(=O)c2ccccc2C(=O)O)cc1 | 9% (inactive) | -0.6% (inactive) | 2.05% (inactive) | 15.8% (inactive) | 5.6% (inactive) | 20.2% (inactive)
CN(C)S(=O)(=O)Cc1ccccc1 | 7.95% (inactive) | -6.65% (inactive) | -6.65% (inactive) | -73.5% (inactive) | 6.75% (inactive) | -7.1% (inactive)
NC(=O)OC1CCN(c2cccc(Cl)c2)C1 (configuration not stated) | -8.1% (inactive) | -22.3% (inactive) | -16.1% (inactive) | 23.5% (inactive) | -18.8% (inactive) | 1.75% (inactive)
Nc1nnnn1C1CCCCC1 | 9.3% (inactive) | 3.8% (inactive) | -4.65% (inactive) | -8.65% (inactive) | -11.3% (inactive) | 20.9% (inactive)
COc1cc(C(C)O)c[n+](CCc2c[nH]c3ccccc23)c1 (configuration not stated) | -30% (inactive) | -19.5% (inactive) | -45.9% (inactive) | -8.1% (inactive) | -28% (inactive) | -36.5% (inactive)
CCCCNc1ccc2c(c1)Cc1ccccc1-2 | 18.9% (inactive) | -4.1% (inactive) | 15.8% (inactive) | 3.25% (inactive) | -18.8% (inactive) | -8.35% (inactive)
O=C(/C(=C\c1ccc(Cl)cc1)c1ccccc1)c1ccccc1 | -38% (inactive) | -29.5% (inactive) | 4.9% (inactive) | 5.95% (inactive) | -23.4% (inactive) | -16.1% (inactive)
CC(C)=CC(=O)C/C(=N\NC(N)=S)C(=O)Nc1ccc(Cl)cc1 | -7.4% (inactive) | -27.5% (inactive) | 5.55% (inactive) | 9.45% (inactive) | 5.1% (inactive) | -1.3% (inactive)
Cc1cc(C)nc(NS(=O)(=O)c2ccc(NC(=O)c3ccncc3)cc2)n1 | -7.75% (inactive) | -17.1% (inactive) | 3.05% (inactive) | 9.55% (inactive) | -8.25% (inactive) | -17.1% (inactive)
COc1ccc(C(N)C(=O)O)cc1 (configuration not stated) | -17.4% (inactive) | -9.4% (inactive) | -6.8% (inactive) | -21.6% (inactive) | -12.5% (inactive) | -10.9% (inactive)
c1ccc(-c2nsc3ccccc23)cc1 | 14.3% (inactive) | -6.35% (inactive) | -8.25% (inactive) | -31.1% (inactive) | -14.8% (inactive) | 5.75% (inactive)
NC(N)=NS(=O)(=O)c1ccc(Nc2c3ccccc3nc3c(C(=O)Nc4ccc(S(N)(=O)=O)cc4)ccc(Cl)c23)cc1 | -8.55% (inactive) | -2.1% (inactive) | -2.75% (inactive) | 29.8% (inactive) | -2.25% (inactive) | 7.85% (inactive)
COc1ccc(OC)c(/C=C/C(=O)NC(CO)CSCSC)c1 (configuration not stated) | -0.35% (inactive) | 4.75% (inactive) | -3.9% (inactive) | -10.8% (inactive) | 21.5% (inactive) | -24.4% (inactive)
COc1ccc(NC(C)=O)c([N+](=O)[O-])c1 | 23.3% (inactive) | 0.25% (inactive) | 19.3% (inactive) | 16.3% (inactive) | -8.35% (inactive) | 6.3% (inactive)
O/N=C1\CC2(N3CCOCC3)CCC1(c1ccccc1)CC2 | 11.5% (inactive) | -12.3% (inactive) | 54.1% (inactive) | 20.9% (inactive) | 38% (inactive) | 11.9% (inactive)

Compound | growth inhibition [1] | growth inhibition [2] | growth inhibition [3] | growth inhibition [4] | growth inhibition [5] | growth inhibition [6]
C#CC(OC(=O)c1cc([N+](=O)[O-])cc([N+](=O)[O-])c1)C1OC(C)(C)OC1C1COC(C)(C)O1 (configuration not stated) | 27% (inactive) | 26.4% (inactive) | 57.1% (inactive) | -1% (inactive) | 7.25% (inactive) | 58.5% (inactive)
CCCCCCO[Si](OCCCCCC)(OCCCCCC)OCCCCCC | -35.1% (inactive) | -32.4% (inactive) | -10.8% (inactive) | 17.4% (inactive) | -17.8% (inactive) | -17.4% (inactive)
O=C(Cc1nc(-c2ccccc2)cc(=O)n1-c1ccccc1Cl)c1ccncc1 | 32.4% (inactive) | 12.5% (inactive) | -6.3% (inactive) | 21.2% (inactive) | -1.2% (inactive) | 20.4% (inactive)
N#CC(CNC1CCCCC1)c1ccccc1 (configuration not stated) | -9.35% (inactive) | -4.35% (inactive) | 4.3% (inactive) | -32.7% (inactive) | 15.1% (inactive) | 10.7% (inactive)
Nc1ccc([N+](=O)[O-])cc1C(=O)Oc1ccccn1 | 9.15% (inactive) | 5% (inactive) | 8.5% (inactive) | 10.8% (inactive) | -3.6% (inactive) | 19% (inactive)
NC(=O)CNC(=O)CN1C(=O)c2ccccc2C1=O | 9.05% (inactive) | -14.6% (inactive) | -13.1% (inactive) | 8.65% (inactive) | 2.1% (inactive) | -4.2% (inactive)
CCCCCCCCCCCCCCCCSCCOC(=O)C1C2CCC(O2)C1C(=O)O (configuration not stated) | 55.9% (inactive) | -18.4% (inactive) | 10.4% (inactive) | 13.9% (inactive) | 30.2% (inactive) | 37.6% (inactive)
COC(=O)C(Br)(C(=O)OC)C(c1ccccc1)c1ccccc1 | 38.1% (inactive) | 41.3% (inactive) | 72.3% (active) | 26.2% (inactive) | 41.8% (inactive) | 37.3% (inactive)
O=C(CCCl)Nc1c(Cl)cccc1Cl | 10.2% (inactive) | 11.7% (inactive) | 8.9% (inactive) | 18.6% (inactive) | 21.1% (inactive) | -3.65% (inactive)
CCNC(=S)NCC | -11.2% (inactive) | -28.8% (inactive) | 20.6% (inactive) | 6.7% (inactive) | 0.4% (inactive) | 17.5% (inactive)
COC(=O)[CH2][Ge]([c]1ccccc1)[c]1ccccc1.COC(=O)[CH2][Ge]([c]1ccccc1)[c]1ccccc1 | 15.8% (inactive) | 9.15% (inactive) | 37.3% (inactive) | -5% (inactive) | -12.2% (inactive) | -8.3% (inactive)
CC1(C)C2CCC(C2)C1/C=C1/SC(=S)NC1=O (configuration not stated) | -6.2% (inactive) | -1.55% (inactive) | 1.55% (inactive) | 49% (inactive) | 17.8% (inactive) | 2.85% (inactive)
CCOC(=O)C(Cl)(NC(=O)NC(Cl)(C(=O)OCC)C(F)(F)F)C(F)(F)F (configuration not stated) | 3.8% (inactive) | 23.8% (inactive) | -0.85% (inactive) | -1.75% (inactive) | 3.2% (inactive) | 6.65% (inactive)
COc1ccc(C(=O)C(c2ccc(OCc3ccccc3)cc2)c2ccc(OCc3ccccc3)cc2)cc1 | 5.4% (inactive) | -35.8% (inactive) | -6.35% (inactive) | 26.9% (inactive) | -25.7% (inactive) | -5.55% (inactive)
C(#Cc1ccccc1)/C=C/C(=C\c1ccccc1)c1ccccc1 | 6.6% (inactive) | 4.9% (inactive) | -4.9% (inactive) | 11.8% (inactive) | 20.8% (inactive) | 33.5% (inactive)
O=C(NC(=Nc1ccccc1)SCSC(=Nc1ccccc1)NC(=O)c1ccco1)c1ccco1 | -5.85% (inactive) | -7.9% (inactive) | -45.7% (inactive) | 12.7% (inactive) | -4.7% (inactive) | -12.4% (inactive)
Cc1cccc(N2CCC(O)C2)c1 (configuration not stated) | -5.3% (inactive) | 7.25% (inactive) | -0.1% (inactive) | 9.35% (inactive) | -6.9% (inactive) | -21.1% (inactive)
CC(Br)CNC(=O)c1ccc([N+](=O)[O-])cc1 (configuration not stated) | -0.65% (inactive) | 17.3% (inactive) | 3.6% (inactive) | -4.35% (inactive) | 9.75% (inactive) | 13.3% (inactive)
